# Records with an inconclusive call do not appear. Calls of active or inactive are those of the source. Rule for the calls, unless noted: active = hit-call score of the fitted dose curve at least 0.9, where 1 is the maximum; inactive = score below 0.9.
# Tests used:
# [1] = CCTE_Harrill_HTTr_Apoptosis_MCF7: CCTE's 6-hour Apoptosis Assessment for the High-Throughput Transcriptomics (HTTr) Platform, in MCF-7 cells cultured in DMEM + 10% fetal bovine serum, Harrill Lab (AID 2284011)
# How it was run: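 MCF-7 (DMEM + 10% FBS), 384-well; 8-pt dilution series, 6 h chemical exposure; caspase-3/7 activation via CellEvent Caspase 3/7 Green, HCI; bidirectional fit vs DMSO.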
# [2] = CCTE_Harrill_HTTr_CellCount_MCF7: CCTE's Cell Proliferation Assessment for the High-Throughput Transcriptomics (HTTr) Platform, Harrill Lab (AID 2284012; active = hit-call score of the fitted dose curve at least 0.9, where 1 is the maximum;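 note: cells exposed to compound for six hours; intended direction is loss of nuclei count meaning fewer cells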)
# How it was run: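 Cell count from high-content imaging of Hoechst-labeled nuclei serves as viability/growth readout. Chemicals were applied to MCF-7 cells in eight concentrations for six hours, with fitting in both directions relative to DMSO.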
# [3] = CCTE_Shafer_MEA_acute_burst_duration_mean: CCTE's Neural Acute Assay for Mean Burst Duration, Shafer Lab (AID 2284014);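 note: hits are decreases in mean burst duration relative to DMSO controls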
# How it was run: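 Rat cortical cultures, DIV 13/15; 40 min baseline, then 40 min with compound (0.03-40 uM), 37 C. Spikes: 300-5000 Hz band-pass, 8x rms threshold. Read-out: % change in mean single-electrode burst duration, DMSO-referenced, loss direction.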
# [4] = CCTE_Shafer_MEA_acute_per_burst_spike_number_mean: CCTE's Neural Acute Assay for Average Number of Spikes Per Burst, Shafer Lab (AID 2284015);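 note: hits are decreases in mean spikes per burst versus baseline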
# How it was run: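 Percent change in mean spikes per single-electrode burst is compared between a 40 min baseline and a 40 min recording with compound (0.03-40 uM). Cultures were rat cortical neurons on MEA plates at DIV 13 or 15, recorded at 37 C, with DMSO as the negative control.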
# [5] = CCTE_Shafer_MEA_acute_interburst_interval_mean: CCTE's Neural Acute Assay for Mean Interburst Interval, Shafer Lab (AID 2284016);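 note: percent change of mean interburst interval versus each well's own pre-dose baseline; curves fitted for decrease in interburst interval relative to DMSO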
# How it was run: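 Percent change in mean single-electrode interburst interval was calculated per well from 40 min recordings before and after compound (0.03-40 uM). Recordings were made at 37 C on rat cortical cultures at DIV 13 or 15, with spikes detected at 8x rms threshold.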
# [6] = CCTE_Shafer_MEA_acute_burst_percentage_mean: CCTE's Neural Acute Assay for Percentage of Spikes in a Burst, Shafer Lab (AID 2284017);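 for AC50: curve fitted for loss of signal so potency reflects decreased burst percentage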
# How it was run: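 Well-level mean burst percentage from a 40-min recording after compound (0.03-40 uM) expressed as percent change from a 40-min baseline at 37C. Cultures: primary rat cortical neurons on MEA, dosed on DIV 13 or 15; fitted downward relative to DMSO.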
# [7] = CCTE_Shafer_MEA_acute_burst_percentage_std: CCTE's Neural Acute Assay for Standard Deviation of Burst Percentage, Shafer Lab (AID 2284018);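 note: fitted in the negative direction so actives lower burst percentage SD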
# How it was run: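 Rat primary cortical neurons on 48-well MEAs, DIV 13 or 15, 37 C. 40-min baseline then 40-min recording with compound (0.03-40 uM); well-level SD of per-electrode burst spike percentage, expressed as percent change from baseline.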
# [8] = CCTE_Shafer_MEA_acute_per_network_burst_spike_number_mean: CCTE's Neural Acute Assay for Average Number of Spikes in a Network Burst, Shafer Lab (AID 2284019);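 for AC50: curve fitted for loss of signal so actives reduce spikes per network burst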
# How it was run: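 Rat cortical cultures, DIV 13/15; spike threshold 8x rms noise, 300-5000 Hz band-pass, 12.5 kHz sampling; wells need >/= 10 active electrodes. Compound 0.03-40 uM, 40 min, 37 C; % change vs own baseline, DMSO negative control.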
# [9] = CCTE_Shafer_MEA_acute_per_network_burst_spike_number_std: CCTE's Neural Acute Assay for Standard Deviation of Number of Spikes in a Network Burst, Shafer Lab (AID 2284020);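 note: fitted for decrease in spike-number SD versus DMSO so actives lower it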
# How it was run: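 Rat cortical cultures, DIV 13/15, 37 C; 20-min stabilisation, 40-min baseline, compound 0.03-40 uM, 40-min re-record. Spikes detected at 8x rms noise (300-5000 Hz band-pass). Readout: % change from baseline in per-burst spike-number SD.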
# [10] = CCTE_Shafer_MEA_acute_per_network_burst_electrodes_number_mean: CCTE's Neural Acute Assay for Mean Number of Electrodes in a Network Burst, Shafer Lab (AID 2284021);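 note: curves fitted for decreases only so hits reduce electrodes per burst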
# How it was run: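 Primary rat cortical networks, mwMEA, 37 C. 20 min stabilization, 40 min baseline, compound 0.03-40 uM, 40 min re-record. Wells need >=10 active electrodes; percent change per well, negative fitting direction.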
# [11] = CCTE_Shafer_MEA_acute_network_burst_percentage: CCTE's Neural Acute Assay for Percentage of Network Bursts, Shafer Lab (AID 2284022);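 note: curves fitted for loss so actives lower network burst percentage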
# How it was run: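 Readout is the fraction of spikes falling in network bursts, expressed as per-well percent change from a 40-min pre-exposure baseline. Primary rat cortical neurons on MEA were exposed to 0.03-40 uM compound on DIV 13 or 15 and recorded for 40 min at 37 C.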
# [12] = CCTE_Shafer_MEA_acute_cross_correlation_area: CCTE's Neural Acute Assay for Area of Cross Correlation, Shafer Lab (AID 2284024);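 note: area under pooled inter-electrode spike cross-correlation near zero lag as percent change from own baseline; curves fitted for loss of cross-correlation area so actives lower synchrony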
# How it was run: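 Plates equilibrated 20 min at 37 C, then 40 min baseline was recorded, compound was added (0.03-40 uM), and a further 40 min was recorded. Wells needed ≥10 active electrodes (≥5 spikes/min) on exposure day.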
# [13] = CCTE_Shafer_MEA_acute_cross_correlation_HWHM: CCTE's Neural Acute Assay for Cross Correlation at Half Width at Half Maximum, Shafer Lab (AID 2284026);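 note: percent change per well from pre-dose baseline in spike cross-correlogram half width; hits are a decrease in cross-correlogram half width relative to DMSO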;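 for outcome: spontaneous network firing of rat primary cortical neurons on multiwell microelectrode arrays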
# How it was run: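 Rat cortical neuron cultures on microelectrode arrays were equilibrated 20 min at 37 C, recorded 40 min at baseline, then 40 min after compound addition (0.03-40 uM, ≥3 wells). Spikes were detected at 8x rms noise after 300-5000 Hz band-pass filtering.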
# [14] = CCTE_Shafer_MEA_acute_synchrony_index: CCTE's Neural Acute Assay for Synchrony, Shafer Lab (AID 2284027);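 note: network synchrony index of spontaneous spiking in primary rat cortical neurons on MEAs; fitted for loss of signal so actives lower synchrony relative to DMSO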
# How it was run: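 The synchrony index is taken as percent change per well between a 40 min baseline and a 40 min recording with compound (0.03–40 uM), at 37C. Rat cortical cultures on multiwell MEAs at DIV 13 or 15, spike threshold 8× rms noise.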
# [15] = CCTE_Shafer_MEA_dev_per_burst_spike_percent: CCTE's Neural Network Formation Assay for Percent of Spikes in a Burst, Shafer Lab (AID 2284032)
# How it was run: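 Value is trapezoidal AUC over recordings on days 5, 7, 9 and 12 of the well-mean fraction of spikes falling in single-electrode bursts; rat cortical cultures exposed continuously from plating, treatment renewed DIV 5 and 9, fitted downward against DMSO.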
# [16] = molecular target: Estrogen receptor (Homo sapiens) (UniProt P03372); assay: CCTE_Deisenroth_AIME_384WELL_LUC_Active: CCTE's 384-well Estrogen Receptor Transactivation Assay with AIME metabolic competence (ERTA luciferase; metabolism positive), Deisenroth Lab (AID 2284030; active = hit-call score of the fitted dose curve at least 0.9, where 1 is the maximum)
# How it was run: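 AIME metabolism-positive mode: chemicals 0.002 - 200 uM, 2 h with alginate-bound PB/BNF-induced rat S9 → medium to VM7Luc4E2 ERTA, 24 h → luciferase. Positive fit vs 17beta-estradiol; n=4 typical.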
# [17] = molecular target: Estrogen receptor (Homo sapiens) (UniProt P03372); assay: CCTE_Deisenroth_AIME_96WELL_LUC_Active: CCTE's 96-well Estrogen Receptor Transactivation Assay with AIME metabolic competence (ERTA luciferase; metabolism positive), Deisenroth Lab (AID 2284023; active = hit-call score of the fitted dose curve at least 0.9, where 1 is the maximum)
# How it was run: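 Metabolism-positive mode: induced rat hepatic S9 in alginate microspheres conditions test solutions (0.002 - 200 uM, 10 points) for 2 hours. VM7Luc4E2 ER luciferase reporter cells then exposed 24 h; positive-direction fit against 17beta-estradiol, n=4 typical.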
# [18] = molecular target: Estrogen receptor (Homo sapiens) (UniProt P03372); assay: CCTE_Deisenroth_AIME_96WELL_LUC_Inactive: CCTE's 96-well Estrogen Receptor Transactivation Assay without AIME metabolic competence (ERTA luciferase; metabolism negative), Deisenroth Lab (AID 2284025; active = hit-call score of the fitted dose curve at least 0.9, where 1 is the maximum)
# How it was run: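 Metabolism-negative arm: chemicals (0.002–200 uM, 10 points) incubated 2 h with alginate-water microspheres, then medium moved onto VM7Luc4E2 cells for 24 h luciferase read-out. Positive direction vs 17beta-estradiol; n≥4 experiments.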
# [19] = CCTE_Deisenroth_AIME_96WELL_CTox_Active: Cytotoxicity Assessment (CTOX) in CCTE's 96-well Estrogen Receptor Transactivation Assay with AIME metabolic competence (metabolism positive), Deisenroth Lab (AID 2284028; active = hit-call score of the fitted dose curve at least 0.9, where 1 is the maximum)
# How it was run: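 Cytotoxicity in VM7Luc4E2 breast cells after 24 h exposure to medium from a 2 h metabolic pre-incubation with induced rat hepatic S9 in alginate microspheres; fluorescent live-cell protease readout, 10-point series 0.002–200 uM, n=4.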
# [20] = CCTE_Deisenroth_AIME_96WELL_CTox_Inactive: Cytotoxicity Assessment (CTOX) in CCTE's 96-well Estrogen Receptor Transactivation Assay without AIME metabolic competence (metabolism negative), Deisenroth Lab (AID 2284029; active = hit-call score of the fitted dose curve at least 0.9, where 1 is the maximum)
# How it was run: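 Metabolism-negative mode: alginate-water lids without rat S9, 2 h pre-incubation of 10-point series (0.002 - 200 uM). Conditioned medium on VM7Luc4E2 cells 24 h; loss of fluorescent live-cell protease signal marks cytotoxicity.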
# Sequence of Estrogen receptor (Homo sapiens) (P03372 whole entry, looked up): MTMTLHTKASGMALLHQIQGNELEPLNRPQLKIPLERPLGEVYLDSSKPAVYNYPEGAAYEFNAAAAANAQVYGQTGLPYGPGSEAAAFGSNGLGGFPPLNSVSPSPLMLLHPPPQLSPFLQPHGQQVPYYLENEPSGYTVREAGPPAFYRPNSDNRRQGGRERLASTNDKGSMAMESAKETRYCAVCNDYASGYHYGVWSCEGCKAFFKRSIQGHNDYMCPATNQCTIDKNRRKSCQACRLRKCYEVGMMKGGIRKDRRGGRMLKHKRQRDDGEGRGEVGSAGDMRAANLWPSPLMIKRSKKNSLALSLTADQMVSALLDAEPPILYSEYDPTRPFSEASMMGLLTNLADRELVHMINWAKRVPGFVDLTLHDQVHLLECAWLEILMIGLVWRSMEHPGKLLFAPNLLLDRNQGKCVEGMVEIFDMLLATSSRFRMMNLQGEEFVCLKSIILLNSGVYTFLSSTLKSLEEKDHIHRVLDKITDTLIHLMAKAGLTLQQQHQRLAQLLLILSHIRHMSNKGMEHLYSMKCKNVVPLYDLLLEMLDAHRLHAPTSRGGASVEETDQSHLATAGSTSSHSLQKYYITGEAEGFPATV
smiles,measurement,setting,value
Nc1ncn([C@@H]2O[C@H](CO)[C@@H](O)[C@H]2O)c(=O)n1,outcome,[1],inactive
same,outcome,[2],inactive
same,outcome,[3],inactive
same,AC50,[4],5 µM (active)
same,AC50,[5],7.71 µM (active)
same,AC50,[6],8.06 µM (active)
same,AC50,[7],15 µM (active)
same,AC50,[8],0.992 µM (active)
same,outcome,[9],inactive
same,AC50,[10],5 µM (active)
same,AC50,[11],8.38 µM (active)
same,AC50,[12],0.00671 µM (active)
same,AC50,[13],7.72 µM (active)
same,AC50,[14],9.61 µM (active)
same,outcome,[15],inactive
C1CN(SSN2CCOCC2)CCO1,outcome,[1],inactive
same,outcome,[2],inactive
O=c1c2ccccc2oc2ccccc12,outcome,[1],inactive
same,outcome,[2],inactive
OC1CCCCCCCCCCC1,outcome,[1],inactive
same,outcome,[2],inactive
C1=Cc2ccccc2C1,outcome,[1],inactive
same,outcome,[2],inactive
CC(=O)[C@@]1(O)CC[C@H]2[C@@H]3C[C@H](C)C4=CC(=O)C=C[C@]4(C)[C@@]3(F)[C@@H](O)C[C@@]21C,outcome,[1],inactive
same,outcome,[2],inactive
CC(C)(Oc1ccc(C2CC2(Cl)Cl)cc1)C(=O)O (stereo not given),outcome,[1],inactive
same,outcome,[2],inactive
NC(=O)OCC(COC(N)=O)c1ccccc1,outcome,[1],inactive
same,outcome,[2],inactive
CC(=O)Nc1nnc(S(N)(=O)=O)s1,outcome,[1],inactive
same,outcome,[2],inactive
CCCCCC/C=C\CCCCCCCC(=O)O,outcome,[1],inactive
same,outcome,[2],inactive
c1ccc(-c2ccccn2)nc1,outcome,[1],inactive
same,outcome,[2],inactive
OC1CCCC1,outcome,[16],inactive
C=CC(=O)NC(C)(C)CS(=O)(=O)O,outcome,[1],inactive
same,outcome,[16],inactive
CN1C(=O)N(C)C(O)C1O (stereo not given),outcome,[3],inactive
same,outcome,[4],inactive
same,outcome,[5],inactive
same,outcome,[6],inactive
same,outcome,[7],inactive
same,outcome,[8],inactive
same,outcome,[9],inactive
same,outcome,[10],inactive
same,outcome,[11],inactive
same,outcome,[12],inactive
same,outcome,[13],inactive
same,outcome,[14],inactive
N[C@H]1C(O)O[C@H](CO)[C@H](O)[C@@H]1O (stereo not given in full),outcome,[15],inactive
CCCCCc1ccc(Cl)cc1,outcome,[16],inactive
O=c1cc(-c2ccccc2)oc2ccccc12,outcome,[1],inactive
same,AC50,[16],45.6 µM (active)
CCCCC/C=C\CCC=O,outcome,[16],inactive
C=C[Si](OC(C)=O)(OC(C)=O)OC(C)=O,outcome,[3],inactive
same,outcome,[4],inactive
same,outcome,[5],inactive
same,outcome,[6],inactive
same,outcome,[7],inactive
same,outcome,[8],inactive
same,outcome,[9],inactive
same,outcome,[10],inactive
same,outcome,[11],inactive
same,outcome,[12],inactive
same,outcome,[13],inactive
same,outcome,[14],inactive
CC=C1CC2C=CC1C2 (stereo not given),outcome,[16],inactive
O=S(=O)(O)c1ccccc1C=Cc1ccc(-c2ccc(C=Cc3ccccc3S(=O)(=O)O)cc2)cc1,outcome,[16],inactive
CC=CC(F)(F)C(F)(F)C(F)(F)F,outcome,[15],inactive
O=C(c1ccc(O)cc1)c1ccc(O)cc1O,outcome,[3],inactive
same,outcome,[4],inactive
same,AC50,[5],15 µM (active)
same,outcome,[6],inactive
same,outcome,[7],inactive
same,outcome,[8],inactive
same,outcome,[9],inactive
same,outcome,[10],inactive
same,outcome,[11],inactive
same,outcome,[12],inactive
same,outcome,[13],inactive
same,outcome,[14],inactive
CCCCCCCCCCOS(=O)(=O)O,outcome,[16],inactive
CC(C)(C)c1ccc(OC(=O)c2ccccc2O)cc1,AC50,[17],17.8 µM (active)
same,AC50,[18],23.7 µM (active)
same,outcome,[19],inactive
same,outcome,[20],inactive
O=C(C=Cc1ccccc1)OCc1ccccc1,outcome,[16],inactive
COC(F)(F)C(F)(C(F)(F)F)C(F)(F)F,outcome,[15],inactive
O=C1CCCN1CCO,outcome,[3],inactive
same,outcome,[4],inactive
same,outcome,[5],inactive
same,outcome,[6],inactive
same,outcome,[7],inactive
same,outcome,[8],inactive
same,outcome,[9],inactive
same,outcome,[10],inactive
same,outcome,[11],inactive
same,outcome,[12],inactive
same,outcome,[13],inactive
same,outcome,[14],inactive
O=S1(=O)OC(c2ccc(O)cc2)(c2ccc(O)cc2)c2ccccc21,outcome,[16],inactive
CCCCC(CC)COCC1CO1 (stereo not given),outcome,[3],inactive
same,outcome,[4],inactive
same,outcome,[5],inactive
same,outcome,[6],inactive
same,outcome,[7],inactive
same,outcome,[8],inactive
same,outcome,[9],inactive
same,outcome,[10],inactive
same,outcome,[11],inactive
same,outcome,[12],inactive
same,outcome,[13],inactive
same,outcome,[14],inactive
CCOC(F)(F)C(F)(F)C(F)(F)C(F)(F)F,outcome,[15],inactive
c1ccc2c(c1)ccc1cc3c(ccc4ccccc43)cc12,outcome,[1],inactive
same,outcome,[15],inactive
FC(F)=C(F)OC(F)(F)C(F)(F)C(F)(F)F,outcome,[15],inactive
O=C(C(Cl)Cl)N1CCOC12CCCCC2,outcome,[1],inactive
same,outcome,[16],inactive
CCOC(=O)CC,outcome,[16],inactive
CCCCC(CC)CCC(CC(C)C)OS(=O)(=O)O (stereo not given),outcome,[16],inactive
CO[Si](OC)(OC)c1ccccc1,outcome,[3],inactive
same,outcome,[4],inactive
same,outcome,[5],inactive
same,outcome,[6],inactive
same,outcome,[7],inactive
same,outcome,[8],inactive
same,outcome,[9],inactive
same,outcome,[10],inactive
same,outcome,[11],inactive
same,outcome,[12],inactive
same,outcome,[13],inactive
same,outcome,[14],inactive
same,outcome,[16],inactive
